Reference: PubChem BioAssay AID540341 (National Center for Advancing Translational Sciences (NCATS), 2011)
Results filed as inconclusive are left out. Values without a mark were called inactive. Calls come from the whole dose curve; as a rule, active = well fitted curve in the direction sought with a large enough effect; inconclusive = small, poorly fitted or top-dose-only effect, or another doubt; inactive = no such curve, though single readings can be large or run the other way.

molecular target: Lysosomal acid glucosylceramidase (Homo sapiens) (UniProt P04062); test: Activators of Human alpha-Glucosidase as a Potential Chaperone Treatment of Pompe Disease: Glucocerebrosidase Counter Screen; details: Purified GBA enzyme, 4MU-beta-glucoside fluorescence, 40 min; series mostly up to 57.1 µM; activity change, negative = inhibition: at the top concentration
Description: Alpha-glucosidase is responsible for hydrolysis of terminal, non-reducing 1,4-linked alpha-D-glucose residues with release of alpha-D-glucose. It is a lysosomal hydrolase that is required for the degradation of a small percentage (1-3%) of cellular glycogen in human. Deficiency of this enzyme results in glycogen-storage disease type II (GSDII), also referred to as Pompe disease, an autosomal recessive disorder. Structurally normal glycogen is accumulated in lysosomes and cytoplasm in affected patients, primarily in muscle tissues. Excessive glycogen storage within lysosomes may interrupt normal functioning of other organelles and leads to cellular injury. In turn, this leads to enlargement and dysfunction of the entire organ involved (eg, cardiomyopathy and muscle weakness). It has reported that the improper folding and trafficking of alpha-glucosidase resulting from the genetic mutations may account for a significant number of Pompe patients. […] We optimized this alpha-glucosidase assay in 1536-well plate format for identifying the novel small molecule inhibitors with the structures other than the sugar analogs in order to develop the new pharmacological chaperones. NIH Chemical Genomics Center [NCGC] NIH Molecular Libraries Probe Production Centers Network [MLPCN] MLPCN Grant: MH086442-01 Assay Submitter (PI): Wei Zheng
This is a fluorogenic enzyme assay with 4-methylumbelliferyl-beta-D-glucopyranoside as the substrate and purified wildtype glucocerebrosidase as the enzyme preparation. Upon the hydrolysis of this fluorogenic substrate, the resulting product, […] which can be detected by a standard fluorescence plate reader. Data were normalized to the controls for basal activity (without enzyme) and 100% activity (with enzyme). The AC50 values were determined from concentration-response data modeled with the standard Hill equation. Assay buffer: 50 mM citric acid (titrated with potassium phosphate to pH 5.0), 100 mM potassium chloride, 10 mM sodium chloride, 1 mM magnesium chloride, 0.01% Tween-20. 1536-well assay protocol: (1) Add 2 ul/well of glucocerebrosidase enzyme solution (5 nM final) (2) Add 23 nL compounds in DMSO solution. The final titration was 0.5 nM to 58 uM. (3) Add 2 ul of substrate (1 mM final) (4) Incubate at 37C for 40 min. (5) Add 2 ul stop solution (1M NaOH and 1M Glycine mixture, pH 10) (6) Detect the assay plate in a ViewLux plate reader (PerkinElmer) with Ex=365 nm and Em=440nm. Keywords: Glucocerebrosidase, beta-glucosidase, Gaucher Disease, pharmacological chaperone, chaperone therapy, high throughput screening, glucocerebrosidase inhibitor, MLSMR, MLSCN, NIH Roadmap, qHTS and NCGC

Chain of Lysosomal acid glucosylceramidase (Homo sapiens) (P04062 whole entry, looked up): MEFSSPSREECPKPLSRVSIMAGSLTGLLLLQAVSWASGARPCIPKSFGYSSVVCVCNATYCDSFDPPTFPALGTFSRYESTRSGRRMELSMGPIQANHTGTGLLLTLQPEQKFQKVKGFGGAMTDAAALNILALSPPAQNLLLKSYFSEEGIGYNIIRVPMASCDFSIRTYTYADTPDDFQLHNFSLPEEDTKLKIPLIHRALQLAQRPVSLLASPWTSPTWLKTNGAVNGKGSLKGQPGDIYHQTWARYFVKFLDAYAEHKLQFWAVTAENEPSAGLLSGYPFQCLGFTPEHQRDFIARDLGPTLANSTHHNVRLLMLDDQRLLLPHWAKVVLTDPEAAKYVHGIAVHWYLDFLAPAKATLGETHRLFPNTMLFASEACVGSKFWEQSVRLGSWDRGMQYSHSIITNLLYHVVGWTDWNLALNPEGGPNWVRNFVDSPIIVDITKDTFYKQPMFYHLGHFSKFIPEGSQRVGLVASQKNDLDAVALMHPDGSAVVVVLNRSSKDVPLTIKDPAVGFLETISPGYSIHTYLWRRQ

Row | SMILES | activity change, negative = inhibition
1 | COc1ccc(CCn2c3c(c(=O)[nH]c2=S)CN(C)CN3)cc1OC | 0%
2 | COc1ccc(CCn2c(=S)[nH]c(=O)c3[nH]cnc32)cc1OC | -5.98%
3 | c1csc(-c2nc(NCC3CCCO3)c3ccccc3n2)c1 (stereo unspecified) | 0% [at 48.8 µM]
4 | CCCN1CNc2c(c(=O)[nH]c(=S)n2CCc2ccc(C)cc2C)C1 | -4.57%
5 | CCCN1CNc2c(c(=O)[nH]c(=S)n2CCc2ccc3c(c2)OCCO3)C1 | 0%
6 | COc1ccc(CCn2c(=S)[nH]c(=O)c3nccnc32)cc1OC | 0%
7 | CCCN1CNc2c(c(=O)[nH]c(=S)n2CCc2cc(Cl)ccc2Cl)C1 | -1.89% [at 48.8 µM]
8 | OCCNc1nc(-c2cccs2)nc2ccccc12 | 0%
9 | COc1ccc(CCn2c3c(c(=O)[nH]c2=S)CN(C(C)C)CN3)cc1OC | 0%
10 | COc1ccc(C#Cc2cnc(Cl)c3cncnc23)cc1OC | 1.38% [at 48.8 µM]
11 | CCCN1CNc2c(c(=O)[nH]c(=O)n2CCc2ccc(OC)c(OC)c2)C1 | 0%
12 | O=S(=O)(c1ccc(Cl)cc1)N1CCN(c2nc(Nc3cc(Cl)ccc3O)nc3ccccc23)CC1 | 0% [at 48.8 µM]
13 | CCCN1CNc2c(c(=O)[nH]c(=S)n2CCc2cc(Cl)cc(Cl)c2)C1 | -2.31% [at 48.8 µM]
14 | CCCN1CNc2c(c(=O)[nH]c(=S)n2Cc2ccc(OC)c(OC)c2)C1 | 0%
15 | CCCN1CNc2c(c(=O)[nH]c(=S)n2CCc2cccc(C)c2C)C1 | 0.391%
16 | COc1ccc(C#Cc2c[nH]c(=O)c3cncnc23)cc1OC | -3.96%
17 | COc1ccc(CCn2c3c(c(=O)[nH]c2=S)CN(c2ccccc2)CN3)cc1OC | 0%
18 | COc1ccc(CCn2c(=S)[nH]c(=O)c3c(C)cc(C)nc32)cc1OC | -5.66%
19 | COc1ccc(CCc2c[nH]c(=O)c3cncnc23)cc1OC | 2.44%
20 | CCCN1CNc2c(c(=O)[nH]c(=S)n2CCc2ccc(C)c(C)c2)C1 | 0%
21 | CCCN1CNc2c(c(=O)[nH]c(=S)n2CCc2ccsc2)C1 | 0%
22 | CCCN1CNc2c(c(=O)[nH]c(=S)n2CCc2cccc(Cl)c2Cl)C1 | -9.82%
23 | CCCN1CNc2c(c(=O)[nH]c(=S)n2CCc2c(C)cccc2C)C1 | 0%
24 | CCCN1CNc2c(c(=O)[nH]c(=S)n2CCC(C)(C)C)C1 | 0%
25 | O=S(=O)(c1ccc(Cl)cc1)N1CCN(c2nc(-c3cccs3)nc3ccccc23)CC1 | 0%
26 | CCCN1CNc2c(c(=O)[nH]c(=S)n2CCc2cc(C)ccc2C)C1 | 0%
